Bioassay records as filed in PubChem.
Ba CapD inh – blocks the Bacillus anthracis CapD enzyme | purified CapD enzyme, fluorescence intensity read-out; hits give low values | z-score (concentration not given with the values) | 140,000 compounds, 0.23% hits | AID 492967; in the data active = z-score mostly below about -2.9, no sharp cut-off; inactive = mostly above about -1.9
AID504770 – E. coli YBA685 growth inhibition, screen for V. cholerae RctB inhibitors; E. coli YBA685 rctB-dependent plasmid, OD600 growth, 3 h; hits give low values; z-score (no concentration beside the values); 130,000 compounds, 0.27% hits; AID 504770; in the data active = z-score below about -2, passing the limit was not always enough
Hits are given with their value. Most compounds without a hit are left out; they make up all but 0.36% or so of the library.

For Nc1cnn(-c2ccccc2)c(=O)c1N the results were Ba CapD inh inactive and AID504770 inactive.
`CCOC(=O)CCc1c(CC(=O)OCC)c[nH]c1/C=N/O` gave Ba CapD inh -10 and AID504770 inactive.
Screening CNC(=O)C1c2ccccc2Oc2ccccc21 returned AID504770 inactive.
CC1CC(C)CN(C(=O)Cn2c(=O)oc3ccccc32)C1 (centres undefined) was read as AID504770 inactive.
CC1=NN(c2cc(S(=O)(=O)O)c3cccc(S(=O)(=O)O)c3c2)C(=O)C1 was read as Ba CapD inh -5.7.
N#CC(C#N)CC(=O)c1ccc(Cl)cc1 was read as Ba CapD inh inactive and AID504770 inactive.
For Oc1cccc2ccc(Nc3ccccn3)nc12 the results were Ba CapD inh inactive and AID504770 inactive.
Cc1ccc(C(=O)CSC#N)o1 was read as Ba CapD inh inactive and AID504770 -3.1.
For COc1cc2c(cc1OC)C(Nc1ccc(Cl)cc1)=NC(C)(C)C2 the results were Ba CapD inh inactive.
`Cc1cc(C[n+]2nc(-c3ccccc3)sc2N)c2ncccc2c1` gave Ba CapD inh inactive and AID504770 inactive.
For CCC(C)OC(=O)C1CC=CCC1C(=O)Nc1ccc(C)cc1 (centres undefined) the results were Ba CapD inh inactive and AID504770 inactive.
`COc1ccc(S(=O)(=O)N(C(C)=O)c2ccc3oc(=O)sc3c2)cc1` gave Ba CapD inh inactive and AID504770 inactive.
Screening CN1C(=O)C(=Cc2ccc(-c3cccc(C(=O)O)c3)o2)C(=O)N(C)C1=S returned Ba CapD inh inactive and AID504770 inactive.
`Cc1ccc(S(=O)(=O)Nc2ccc(S(=O)(=O)Nc3nccc(C)n3)cc2)cc1` gave Ba CapD inh inactive and AID504770 inactive.
For CC(C)Cn1cc(NC(=O)NCc2ccccn2)c2ccccc2c1=O the results were Ba CapD inh inactive and AID504770 inactive.
For CC(C)(C)c1cc(C(=O)CN2C3=NCCCN3c3ccccc32)cc(C(C)(C)C)c1O the results were Ba CapD inh inactive.
C=C(C)Cn1c(N2CC(C)CC(C)C2)nc2c1c(=O)n(C)c(=O)n2C (centres undefined) was read as AID504770 inactive.
`N#CSCC(=O)c1ccccc1` gave Ba CapD inh inactive and AID504770 -3.6.
For O=c1sn(-c2ccc(F)c(Cl)c2)c(=O)n1C1Cc2ccccc2C1 the results were Ba CapD inh inactive and AID504770 -3.3.
`Cc1ccc(C)n1-c1ccc(C(=O)O)cc1O` gave Ba CapD inh -9 and AID504770 inactive.
Screening O=C(Sc1cccs1)C1COc2ccccc2O1 (centres undefined) returned Ba CapD inh inactive and AID504770 -2.3.
O=C(c1ccsc1)N1CCCN(Cc2ccc(Cl)c(Cl)c2)CC1 was read as Ba CapD inh inactive.
Screening CN(C)/C=C1\CCCc2ccccc2C1=O returned Ba CapD inh -4.1 and AID504770 inactive.
`C=CCN1C(=O)c2ccccc2Sc2ccc(C(=O)NC3CCCCC3C)cc21` (centres undefined) gave Ba CapD inh inactive and AID504770 inactive.
`OCCOc1ccc(Br)cc1OCCO` gave Ba CapD inh inactive and AID504770 inactive.
`COc1ccc(CCNC(=S)Nc2c(C)cccc2C)cc1OC` gave Ba CapD inh inactive.
Screening Cc1nnc(SCC(=O)N2N=C3/C(=C/c4ccco4)CCCC3C2c2ccco2)n1-c1ccccc1 (centres undefined) returned AID504770 inactive.
COc1ccc(OC)c(-n2c(N)c(C#N)c3nc4ccccc4nc32)c1 was read as AID504770 -2.1.
CCSc1ccc(SC#N)s1 was read as AID504770 -5.2.
Screening O=C(O)CCCc1nc(-c2ccc(Cl)cc2)no1 returned Ba CapD inh inactive.
CC(Sc1nc2c(c(=O)[nH]1)CCCC2)C(=O)Nc1ccc(Cl)cc1 (centres undefined) was read as AID504770 inactive.
Screening CN(C)/C=C1\Cc2ccccc2C1=O returned Ba CapD inh inactive.
Screening O=c1ccsn1Cc1ccccc1 returned AID504770 -9.15.
`O=C1/C(=C/c2ccccc2Cl)CCC/C1=C\c1ccccc1Cl` gave Ba CapD inh inactive.
For COc1ccccc1-c1nnc(C2CCN(C(=O)c3ccc(F)cc3)CC2)o1 the results were Ba CapD inh inactive and AID504770 inactive.
`O=S(=O)(NCC1CCCO1)c1ccc(-c2cc(C(F)(F)F)no2)s1` (centres undefined) gave Ba CapD inh inactive and AID504770 inactive.
For CC(=O)Nc1cccc(OCCCN2C(=O)c3ccccc3C2=O)c1 the results were Ba CapD inh inactive.
For CC1(C)CC(=O)C=C(Nc2ccc(F)cc2)C1 the results were Ba CapD inh inactive and AID504770 inactive.
Screening CCOC(=O)c1oc2ccccc2c1CSc1nnc(Cc2ccccc2)n1C returned AID504770 inactive.
Screening CC1COc2c(F)c(F)cc3c(=O)c(C(=O)O)cn1c23 (centres undefined) returned Ba CapD inh inactive and AID504770 inactive.
COc1ccc2cc(C(=O)Nc3ccc(OC)c(OC)c3)c(=Nc3ccc(C(=O)O)cc3)oc2c1 was read as Ba CapD inh -3.4.
Screening O=c1cc(O)nc(SCc2c(F)cccc2Cl)n1C1CCCC1 returned AID504770 inactive.
Screening Cc1noc(/C=C/c2ccco2)c1S(=O)(=O)N1CCC(C(=O)N2CCCCC2)CC1 returned Ba CapD inh inactive and AID504770 inactive.
CCSC1=C(C#N)C(c2ccccc2Cl)C2=C(CCCC2=O)N1 (centres undefined) was read as Ba CapD inh inactive and AID504770 inactive.
`Nc1nnc(CC(=O)N/N=C/c2cccs2)s1` gave Ba CapD inh inactive and AID504770 inactive.
Screening Cc1ccc(F)cc1Nc1nnc(-c2cc3c(ccc4ccccc43)oc2=O)s1 returned Ba CapD inh inactive.
For O=C1C=CC(=O)N1c1ccc(Cl)cc1Br the results were Ba CapD inh inactive.
CCc1ccccc1NC(=O)Cn1nnc(C(=O)NCCc2ccccc2)c1N was read as Ba CapD inh inactive and AID504770 inactive.
Screening COc1cc(N(C)C)ccc1CN1CCC(NC(=O)c2cnc3c(c(C)nn3C)c2OC)C1 (centres undefined) returned Ba CapD inh inactive.
Screening S=C(S)N1CCCC1 returned AID504770 -3.5.
`Cc1ccccc1Nc1cc2ccccc2c(=O)[nH]1` gave Ba CapD inh inactive and AID504770 -4.
`COCCNc1nc(SCc2ccccc2Cl)nc2ccccc12` gave Ba CapD inh inactive.
Screening CC(=O)N1c2nonc2N(C(C)=O)c2nonc21 returned Ba CapD inh -11 and AID504770 inactive.
For Cc1nc2cc3ccccc3cc2c(=O)[nH]1 the results were AID504770 inactive.
For CCSc1nc2ccccc2s1 the results were Ba CapD inh inactive and AID504770 inactive.
For Cc1cccc(N2CCN(C(=O)c3ccc4c(=O)[nH]c5c(C(=O)NC(C)C)sc(=S)n5c4c3)CC2)c1C the results were Ba CapD inh -3.9 and AID504770 inactive.
For NCCn1ccc2ccccc21 the results were AID504770 inactive.
For O=C1C=CC(=O)N1C1CC1 the results were AID504770 -6.
